{"source": "PubChem BioAssay AID1240", "about": "(Sanford-Burnham Center for Chemical Genomics, 2008)", "note": "About 800 (1.6%) of roughly 50,000 compounds showed an effect of 50% or more. The sample as a whole holds a higher share of strong results than the screen did.", "data": [{"biological_target": "Bcl-2-like protein 10 (Homo sapiens) (UniProt Q9HD36)", "sequence (Q9HD36 whole entry, looked up)": "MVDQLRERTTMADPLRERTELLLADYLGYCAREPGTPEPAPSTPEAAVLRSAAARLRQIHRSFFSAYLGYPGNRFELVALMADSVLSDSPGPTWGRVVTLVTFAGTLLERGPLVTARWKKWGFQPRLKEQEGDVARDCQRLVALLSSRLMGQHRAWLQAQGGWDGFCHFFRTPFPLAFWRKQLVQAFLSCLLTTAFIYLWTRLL", "assay": "Phenotype converters, Bcl-B/TR3 peptide binding displacement, primary biochemical FP (AID 1240);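 note: 0% = Bcl-B with tracer peptide and DMSO and 100% = tracer peptide lacking Bcl-B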", "settings": "GST-Bcl-B / FITC-TR3 peptide fluorescence polarization; stronger effect = higher value; compound at 3.75 mg/L", "units": {"displacement": "%"}, "values": [{"smiles": "Cc1ccc(N2NC(=O)/C(=C/c3ccc(-c4ccc(S(N)(=O)=O)cc4)o3)C2=O)cc1", "displacement": 5.6}, {"smiles": "CCOc1cccc(-c2cc(C(=O)N3CCN(C)CC3)c3ccccc3n2)c1", "displacement": -5.5}, {"smiles": "O=C(N1CCCCC1)C12CC3CCC(CC(C3)C1)C2", "displacement": 6.3}, {"smiles": "Cc1ccc(/C=N\\N2CCN(c3ccccc3)CC2)cc1", "displacement": -3.9}, {"smiles": "C=CCn1c(O)c(C2=c3cc(Cl)ccc3=NC2=O)sc1=S", "displacement": -14.2}, {"smiles": "CSc1nc(-c2ccccc2)nc2[nH]ccc(=O)c12", "displacement": 110}, {"smiles": "CNCCOc1nc(-c2ccccc2)cc(-c2ccccc2)n1", "displacement": -7.8}, {"smiles": "Cc1no[n+]([O-])c1COc1ccc(/C=C2\\N=C(c3ccccc3)OC2=O)cc1", "displacement": -9.9}, {"smiles": "Cc1ccc(-c2ccccc2)n1-c1ccc(Cl)c(C(=O)O)c1", "displacement": -41.6}, {"smiles": "CCOc1ccc(Nc2ccc3noc4c3c2C(=O)c2ccccc2-4)cc1", "displacement": -2}, {"smiles": "Cc1ccc(-c2[nH]n3c(=O)c4c(nc3c2C)CCC4)cc1", "displacement": 60.8}, {"smiles": "O=C(O)c1ccc(-c2ccc(OC(F)(F)F)cc2)o1", "displacement": -7.6}, {"smiles": "COc1cc(OC)cc(C(=O)Nc2cccc(-c3nc4cc(C)cc(C)c4o3)c2C)c1", "displacement": 58.7}, {"smiles": "O=C(Nc1ccccc1[N+](=O)[O-])c1c(-c2cnc3ccccc3c2C(=O)Nc2ccccc2[N+](=O)[O-])cnc2ccccc12", "displacement": -1.5}, {"smiles": "COc1ccc(C(=O)Nc2ccc(S(=O)(=O)NC(C)=O)cc2)cc1", "displacement": 13.1}, {"smiles": "CCc1cc(C)cc(OCCOc2ccc([N+](=O)[O-])cc2/C=C2/SC(=S)N(C)C2=O)c1", "displacement": 20.5}, {"smiles": "CC(=O)Nc1nonc1-c1nc2ccccc2n1Cc1ccc([N+](=O)[O-])cc1", "displacement": 8.1}, {"smiles": "O=S(=O)(NC(=S)c1ccccc1)c1ccc(I)cc1", "displacement": 11.9}, {"smiles": "O=C(Cc1ccc([N+](=O)[O-])cc1)NCc1ccccn1", "displacement": 14.1}, {"smiles": "CCn1c2ccccc2c2cc(C=Nc3ccccc3C(=O)Nc3ccccc3)ccc21", "displacement": -5.9}, {"smiles": "CCCOc1ccc(N2C(=O)CC(NCCNc3ccc([N+](=O)[O-])cn3)C2=O)cc1", "note": "(stereo not given)", "displacement": -1.7}, {"smiles": "Cc1ccccc1NC(=O)c1c(NC(=O)c2ccccc2C)sc2c1CCCCC2", "displacement": 13}, {"smiles": "COc1cccc(OC)c1C(=O)NCc1ccc(C)cc1", "displacement": 2.7}, {"smiles": "Cc1c(Cc2ccccc2)sc(NC(=O)c2ccc([N+](=O)[O-])cc2)c1C(N)=O", "displacement": 65.7}, {"smiles": "Cc1ccc([N+](=O)[O-])cc1NC(=O)CCCOc1ccccc1", "displacement": 8.1}, {"smiles": "CCOC(=O)c1c(NC(=O)c2cc(Cl)ccc2[N+](=O)[O-])sc(C(=O)N(CC)CC)c1C", "displacement": -1.1}, {"smiles": "O=C1NN(c2ccccc2)C(=O)/C1=C/c1ccc(-c2ccc(F)cc2)o1", "displacement": 8.1}, {"smiles": "Cc1nc2sc(C(=O)c3ccc(Br)cc3)c(N)c2c(C)c1C", "displacement": 132}, {"smiles": "CCOc1ccc2noc3c2c1C(=O)c1ccccc1-3", "displacement": 123}, {"smiles": "CC(=O)Nc1cccc(-c2nc3cc(C)ccc3o2)c1C", "displacement": 99.7}, {"smiles": "COc1ccc(CSc2nc3ccccc3n2C)cc1F", "displacement": -9.9}, {"smiles": "O=c1c2c(nc3cc(-c4cccc(Cl)c4)[nH]n13)CCS2", "displacement": 34.8}, {"smiles": "CC(C)(CN1CCOCC1)NS(=O)(=O)c1ccc(Cl)cc1", "displacement": 7.4}, {"smiles": "COC(=O)c1ccc(/C=c2\\sc3nc(-c4ccc(C)cc4)nn3c2=O)cc1", "displacement": 10.7}, {"smiles": "O=C(Nc1cccc2ccccc12)c1ccc(S(=O)(=O)N2CCCCC2)cc1", "displacement": -8.9}]}]}
